Our source for the survival values is PubChem BioAssay AID463173 (ICCB-Longwood Screening Facility, Harvard Medical School, 2010).

About 4,300 (8.3%) of roughly 52,000 compounds were called active. The sample holds actives, similar compounds and a random draw of the others, so the mix is not that of the screen. Unmarked numbers belong to inactive results. Rule as the data show it: active = survival mostly below about 52% (no sharp cut-off); inactive = mostly above about 56%.

The subject of the assay is DeltatarO mutant. The assay can be described thus: S. aureus survival, RN4220 and DeltatarO strains – OD600, teichoic acid synthesis inhibitors, primary screen (AID 463173). The settings on record: S. aureus RN4220 wild type/DeltatarO growth, OD600, 18 h, stronger effect = lower value, screened at 18.75 µg/mL (by protocol).
Regarding `CCOC(=O)c1ccc(NC(=O)C(CC)Sc2nc3ncccc3o2)cc1` (stereo not drawn), the survival was 81%. Consider `COc1ccc(NC(=O)Cn2c(=O)n(-c3cc(C)cc(C)c3)c(=O)c3oc4ccccc4c32)cc1OC`, for which the survival is 68%. Turning to `O=S(=O)(NCC(c1cccs1)S(=O)(=O)c1ccccc1)c1ccccc1` (stereo not drawn), the survival is 115%. In the case of `CC(C)Oc1ccc(CNC(=O)CCCn2c(=O)c3cccn3c3ccccc32)cc1` it was 45% (active); in that of `CCCCN(Cc1cc2cc(C)ccc2[nH]c1=O)C(=O)c1cccc(Cl)c1`, 72%.

Consider `Cc1ccccc1OCC(=O)Nc1nnc(S(=O)(=O)N2CCCCCC2)s1`, for which the survival was 73%. In the case of `COc1cc(Cl)c(NC(=O)CCS(=O)(=O)c2ccc3c(c2)NC(=O)CO3)c(OC)c1` it was 90%; in that of `CCCN1CC=C2C(C#N)=C(N)C(C#N)(C#N)C(c3ccc(F)cc3F)C2C1` (stereo not drawn), 77%; in that of `Cc1cccc(NC(=O)c2c(NC(=O)c3ccccc3)sc3c2CCCC3)c1`, 61%. For `C/C(=N\NC(=O)c1ccco1)c1ccc(C)o1` the value was 80%. For `Clc1ccc(CCNc2nc3ccccc3c3nc(-c4ccccc4)nn23)cc1` the value was 29% (active). For the molecule `Cn1nnc2c(NCc3c(F)cccc3F)ncnc21`, the survival is 80%. For `CCCCc1c(C)nc2c(-c3ccc(OC)cc3)c(C)[nH]n2c1=O` the value was 7% (active); for `O=C(CNC(=O)c1ccccc1)OCc1cc(=O)n2nc(C3CCCCC3)sc2n1`, 90%; for `Cc1ccc2nc(NC(=O)CSc3[nH]c(=O)ncc3C)sc2c1`, 102%.

Take `CCOc1cccc2sc(NC(=O)c3ccc(S(=O)(=O)N4CCCCC4C)cc3)nc12` (stereo not drawn): the survival is 37% (active).

Regarding `Cc1ccc(S(=O)(=O)N2C(=O)CCC2C(=O)NCc2ccco2)cc1` (stereo not drawn), the survival is 77%. For `CCOc1cc(CNc2ccc(O)cc2)cc(Br)c1OCc1ccccc1` the value was 3% (active); for `CCN(c1ccccc1)S(=O)(=O)c1nnc(NC(=O)c2cccs2)s1`, 28% (active); for `CCOC(=O)c1cnc2ccc(Br)cc2c1NCCN1CCOCC1`, 76%. Turning to `CC(C)c1ccc2c(c1)NC(c1ccc(F)cc1)=NC(c1cccs1)=N2`, the survival is 45% (active).

Turning to `Cc1ccc(Cl)cc1NC(=O)CN1C(=O)C(C)(C)c2cc(S(=O)(=O)N3CCCCC3)ccc21`, the survival is 6% (active). In the case of `Cc1c(C(=O)N2CCCC2)oc2c1-c1nn(CC(=O)NCc3cccc(Br)c3)cc1CC2` it was 75%; in that of `COc1cccc(Cn2c(=O)n(CC3CCC(C(=O)N4CCOCC4)CC3)c(=O)c3sccc32)c1` (stereo not drawn), 124%; in that of `Cc1nn2c(=O)cc(COc3ccc(/C=C(\C#N)C(=O)Nc4ccc(F)cc4)cc3)nc2s1`, 58%. For `O=CN1CCN(S(=O)(=O)c2ccc(S(=O)(=O)NC3CC3)cc2)CC1` the value was 72%; for `O=C1N(Cc2ccccc2)c2ccccc2C1(O)c1c[nH]c2ccccc12` (stereo not drawn), 55%; for `Cc1ccc(CCNC(=O)c2ccc(CSCc3ccccc3Cl)o2)cc1`, 87%. Turning to `Cc1ccc(CNC(=O)CCCn2c(=O)[nH]c3ccc(Br)cc3c2=O)cc1`, the survival was 87%. In the case of `Cc1cccc(NC(=O)c2c(NC(=O)c3cccs3)sc3c2CCC(C)C3)c1` (stereo not drawn) it was 60%. In the case of `COc1cccc(NC(=O)c2cc3c(=O)n(Cc4cccnc4)ccc3nc2C)c1` it was 101%; in that of `COc1ccc(C)cc1NC(=O)Cn1c(=O)n(Cc2nc(C)no2)c(=O)c2ccccc21`, 79%; in that of `CCCCOC(=O)c1ccc(NC2=NS(=O)(=O)c3ccccc32)cc1`, 66%. Consider `COc1cccc(NC(=O)Cn2c(=O)oc3cc(S(=O)(=O)N4CCCCC4)ccc32)c1`, for which the survival was 112%. For the molecule `Cc1nn(-c2ccccc2)c2sc(C(=O)N(Cc3ccco3)C(C)C(=O)NC3CCCCC3)cc12` (stereo not drawn), the survival was 60% (active).

As for `COc1ccc(-c2csc3nc(-c4ccc(C)cc4)oc(=O)c23)cc1OC`, the survival is 63%. `COc1cccc(-c2cnc(NCc3ccccc3Cl)n2C)c1`: the survival was 51%.

Take `Cc1ccc(CN2c3ccccc3-c3nc(SCC(=O)Nc4c(C)cc(C)cc4C)ncc3S2(=O)=O)cc1`: the survival is 128%. In the case of `COc1ccc2[nH]c(=O)c(CN(Cc3ccco3)C(=S)NC3CCCCC3)cc2c1` it was 77%; in that of `COC(=O)c1ccc(Oc2nc3c(c(=O)n(C)c(=O)n3C)n2Cc2ccc(Cl)c(Cl)c2)cc1`, 167%; in that of `Cc1ccc(CNC(=O)c2ccc(-c3nc(CN4CCc5ccccc54)c(C)o3)cc2)cc1`, 84%.

For the molecule `CCCN1C(=O)C(Cc2nc3ccccc3c(=O)n2-c2ccccc2)c2cc(C)ccc21` (stereo not drawn), the survival is 68%.

Turning to `CCOc1ccc(C(=O)N2CC(=O)Nc3ccc(C)cc3C2c2ccc(F)cc2)cc1OCC` (stereo not drawn), the survival was 67%.

`Cc1cc(C)cc(NC(=O)c2cccc(N3CCCS3(=O)=O)c2)c1`: the survival was 101%. Consider `COc1cccc(-c2nnc(SCC(=O)N3CCCCC3)o2)c1`, for which the survival is 98%. In the case of `CCOC(=O)c1c(NC(=O)/C=C/c2ccc(OC)c(OC)c2)sc(C(C)=O)c1C` it was 118%; in that of `CC(C)(C)C1CCc2nc(NC(=O)COc3ccc(F)cc3)sc2C1` (stereo not drawn), 115%; in that of `CC(=O)C1=C(c2ccc(Cl)c(Cl)c2)N(C(C)=O)n2c(nnc2-c2ccccc2)S1`, 94%. In the case of `CSc1ccc(CCNC(=O)c2ccc3c(c2)nc2n3CCCCC2)cc1`, the survival was 82%.

Turning to `Cc1cccc(C(=O)Oc2c(Sc3ccccc3)c(C)nn2C(C)(C)C)c1`, the survival is 57%. Regarding `CCOc1ccc(C(=O)N(Cc2nc(-c3cccc(C)c3)no2)C(C)C)cc1`, the survival was 0% (active).

In the case of `Cc1ccc(CNC(=O)CCc2nc3cccnc3n2Cc2ccccc2)cc1`, the survival is 74%. For `CCN(CC)c1ccc(NC(=O)c2cc(C)nc3c2c(C)nn3-c2cccc(F)c2)c(C)c1` the value was 100%.
